Screens as filed in PubChem BioAssay.
697 NFkB inh: inhibitors of PMA/ionomycin-induced NF-kB reporter, 697 cells, primary screen, B-cell NF-kB inhibitor project, cell-based, luminescence, uHTS. 697 B-cell NF-kB luciferase reporter, 16 h. inhibition, % at 4 µM. actives 0.33% (n = 330,000); in the data active means inhibition above about 35%
Mdm2-MdmX inh: inhibitors of human Mdm2-MdmX association, primary screen, cell-based, luminescence, split luciferase, SaOS-2, uHTS. Protein Mdm4 (Homo sapiens) + E3 ubiquitin-protein ligase Mdm2 (Homo sapiens), …. SaOS-2 split-luciferase Mdm2/MdmX complementation. inhibition, % at 8 µM. actives 3% (n = 330,000);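 active means inhibition of at least 50% at 8 µM in the primary screen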
Beta apoptosis: inhibitors of cytokine-induced beta cell apoptosis, primary screen, luminescence | AID 435005, 2010 | protection from apoptosis, % (test concentration not listed) | INS-1E cytokine-induced death, ATP luminescence, 48 h; percent of positive-control rescue, neutral wells zero | actives 0.8% (n = 300,000);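 active means Every replicate reaches about 75%, or at least half do and their mean reaches it too, limit read from the data; inconclusive means At least half of replicates reach the limit but their mean does not; inactive means Under half of replicates reach the limit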;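 further: 0% = cytokine-treated negative control wells and 100% = positive control rescue; higher means more ATP so stronger rescue from cytokine killing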
Bfl-1 A1 inh: caspase 3/7 activation in MEF A1-2A-BIM cells, primary screen, A1 inhibitor project, cell-based, luminescence, HTS | caspase activation, % (no concentration beside the values) | AID 2462, 2010 | Caspase-Glo 3/7 luminescence, 3 h; percent of clofoctol response, vehicle zero | actives 0.066% (n = 330,000);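 active means over half of replicate activation scores above 10%, or exactly half above 10 with the replicate mean above 10; inconclusive means replicate mean below 10 yet half the replicates above 10; inactive means over half of replicates below 10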
Jurkat NFkB inh: inhibitors of induced NF-kB luciferase reporter, primary screen, TCR NF-kB activation inhibitor project, cell-based, luminescence, uHTS | Jurkat, PMA/ionomycin-induced NF-kB luciferase reporter | inhibition, % at 4 µM | actives 0.53% (n = 330,000) | AID 435003, 2010; in the data active means inhibition above about 50%
NTR1 agonist: agonists of human NTR1, primary screen, imaging, U2OS cells, beta-arrestin-GFP, high content | Neurotensin receptor type 1 (Homo sapiens), P30989 | NTR1-U2OS beta-arrestin-GFP spot imaging, agonist mode | activation, % at 20 µM | actives 0.17% (n = 330,000);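 active means activation at or above 40% of the spot to cytoplasm intensity ratio, with at least 20 cells analyzed; inconclusive means wells under 20 cells, flagged as cytotoxic or low count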;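 further: 0% = DMSO without peptide and 100% = 100 nM NTR1 peptide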
Target sequence (P30989 whole entry, looked up): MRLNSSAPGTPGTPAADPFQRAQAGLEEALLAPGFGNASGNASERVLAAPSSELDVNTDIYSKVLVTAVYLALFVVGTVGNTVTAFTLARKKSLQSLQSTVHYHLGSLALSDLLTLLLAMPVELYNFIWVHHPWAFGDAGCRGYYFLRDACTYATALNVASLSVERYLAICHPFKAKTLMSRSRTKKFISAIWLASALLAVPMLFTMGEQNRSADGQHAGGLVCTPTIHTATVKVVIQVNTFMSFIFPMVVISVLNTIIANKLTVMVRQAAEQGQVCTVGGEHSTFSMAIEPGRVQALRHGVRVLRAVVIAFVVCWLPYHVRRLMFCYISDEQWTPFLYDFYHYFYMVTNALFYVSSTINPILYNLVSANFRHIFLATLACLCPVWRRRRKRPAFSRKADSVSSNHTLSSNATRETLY
Jurkat NFkB conf: PMA/ionomycin-induced NF-kB reporter inhibitors, Jurkat retest, confirmation, T-cell NF-kB inhibitor project, cell-based, luminescence, single concentration; shares compounds with Jurkat NFkB inh; Jurkat NF-kB luciferase, 16 h; inhibition, % at 4 µM; actives 27% (n = 2,700);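 active means inhibition reaching about 45% at 4 µM in either replicate, limit read from the data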;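 further: plate controls were PMA/ionomycin stimulated DMSO wells for no effect and unstimulated DMSO wells for full effect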
697 NFkB conf: PMA/ionomycin-induced NF-kB reporter inhibitors, 697 retest, confirmation, B-cell NF-kB inhibitor project, cell-based, luminescence, single concentration | 697 B-cell NF-kB luciferase, 16 h | shares compounds with 697 NFkB inh | actives 35% (n = 2,000) | inhibition, % at 4 µM | AID 449746, 2010; in the data active means inhibition mostly above about 28%, no sharp cut-off; inactive means mostly below about 22%
Mdm2 MdmX conf: Mdm2-MdmX complex disruptors, retested hits, confirmation, luminescence, single concentration; shares compounds with Mdm2-MdmX inh; Mdm2-MdmX binding, luminescent assay; inhibition, % at 8 µM; actives 55% (n = 10,000); AID 489028, 2010; in the data active means inhibition above about 40%
Full FLuc ctr: full-length luciferase signal inhibition, confirmation, counter-screen for Mdm2/MdmX interaction inhibitor project, cell-based, single concentration, SaOS-2; shares compounds with Mdm2-MdmX inh; SaOS-2 full-length luciferase counterscreen, luminescence; inhibition, % at 8 µM; actives 77% (n = 6,200); AID 504607, 2011;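 active means mean inhibition at 8 µM reaching about 37%, which flags the compound as non-specific, limit read from the data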;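 further: p53-null SaOS-2 cells with luciferase driven by a doxycycline-inducible promoter; compound on cells about two nights before reading with doxycycline added after day one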
* marks the source's active call; other numbers are inactive results; i = inactive; ? = inconclusive; · = no result given. This is a sample that favours compounds with a hit; in the whole collection about 3.8% have one here.

SMILES	697 NFkB inh	Mdm2-MdmX inh	Beta apoptosis	Bfl-1 A1 inh	Jurkat NFkB inh	NTR1 agonist	Jurkat NFkB conf	Mdm2 MdmX conf	Full FLuc ctr	others
Nc1[nH]n(-c2ccccc2)c(=O)c1N=Nc1ccc2c(c1)OCCO2	-312	-157	-3	-7	-194	4	-100	·	·	697 NFkB conf=-196
Cc1cccc(N2CCN(C(=O)c3cc(S(=O)(=O)N4CCCC4)cn3C)CC2)c1C	-47	55*	0	0	61*	4	20	58*	49*
COc1ccc(-c2cc(C(=O)Nc3cc(C)ccc3O)no2)cc1	-143	57*	-3	-6	62*	7	-34	-10	·
CCCCCCCCCCn1ccc(=N)cc1	-25	85*	116*	0	75*	2	75*	90*	51*
O=c1cnn([C@@H]2O[C@H](CO)[C@@H](O)[C@H]2O)c(=O)[nH]1	i	39	-14	0	4	-1	·	·	·	697 NFkB conf=i
Cc1ccc(OCCn2c(NC(=O)c3ccco3)nc3ccccc32)cc1	18	42	33	0	-2	0	·	·	·
COc1ccc(/C=C2\CN(Cc3ccccc3)C/C(=C\c3ccc(OC)c(O)c3)C2=O)cc1O	-65	98*	104*	1	53*	20	10	100*	51*
O=C(c1nnsc1S(=O)c1ccc(Cl)cc1)N1CCOCC1 (stereo not given)	-36	99*	·	·	70*	7	24	94*	53*
CCn1cc2nc(SCC(=O)Nc3ccc(OC)cc3OC)n(Cc3ccc(OC)cc3)c(=O)c2n1	-23	50*	19	2	52*	1	30	42*	52*
COc1cccc(N2CCN(c3ncnc4c3[nH]c3ccccc34)CC2C)c1 (stereo not given)	16	100*	58	0	54*	1	79*	98*	3
Fc1ccc2nc(Nc3nc4cc5c(cc4s3)OCO5)sc2c1	-158	-63	9	-2	-100	5	·	·	·
O=C(Nc1nncs1)c1cc2c(s1)CCC2	-14	9	-2	0	-25	0	·	·	·
O=S(=O)(Nc1cccc2ncccc12)c1cccs1	-25	74*	13	-1	80*	32	64*	100*	52*
Fc1ccc(-c2csc(Nc3ccccn3)n2)cc1	-264	-183	4	-3	-169	10	-74	·	·	697 NFkB conf=-216
CC(=O)Nc1ccc(S(=O)(=O)NCCC(=O)N2CCN(C(c3ccccc3)c3ccccc3)CC2)cc1	-1	-1	1	-1	9	2	·	·	·
CCN1/C(=C/c2ccc3cc(C)ccc3[n+]2CC)Sc2ccccc21	86*	97*	115*	-1	96*	-5	69*	95*	8	697 NFkB conf=49*
Oc1ccccc1-c1cc(-c2ccccc2Cl)[nH]n1	-246	-116	6	-6	-221	18	-106	·	·
CCOc1ccccc1N1CCN(C(=O)c2cc(-c3cccnc3)nc3c(Cl)cccc23)CC1	-31	88*	-7	0	68*	7	13	83*	52*
CC(NC(=O)COC(=O)c1nc(Cl)ccc1Cl)c1ccccc1 (stereo not given)	4	8	-5	-1	3	2	·	·	·
O=C(Nc1ccc(Br)cc1F)c1ccc2c(c1)OCCO2	-212	-126	-2	-17	-161	0	-92	·	·
Nc1nc(Cl)nc2c1ncn2[C@H]1C[C@H](O)[C@@H](CO)O1	57*	87*	31	?	65*	0	41	74*	22	697 NFkB conf=68*
O=C(CCl)N(c1ccc(Cl)cc1)c1c[nH]c2ccccc12	80*	69*	-5	1	71*	19	26	100*	52*	697 NFkB conf=36*
Cc1ccc(NC(=O)CCc2nc3sc4c(c3c(=O)[nH]2)CCCC4)c(Br)c1	6	29	0	0	-2	0	·	·	·
Cc1ccc(O)c(N=Nc2nccs2)c1	-82	75*	89*	-1	59*	2	79*	64*	23
Cc1ccc(O)c(NC(=O)c2noc3c2CCCCC3)c1	-71	-122	9	1	13	1	·	·	·
SMILES	697 NFkB inh	Mdm2-MdmX inh	Beta apoptosis	Bfl-1 A1 inh	Jurkat NFkB inh	NTR1 agonist	Jurkat NFkB conf	Mdm2 MdmX conf	Full FLuc ctr	others
CCOc1cccc(C(=O)Nc2ccc3ccccc3c2)c1	-449	-165	3	-11	-185	3	-145	·	·	697 NFkB conf=-490
Cc1ccoc1C(=O)Nc1ccc2ccccc2c1	-444	-104	14	-8	-211	0	-122	·	·	697 NFkB conf=-388
O=C(NC(Nc1nc2ccc([N+](=O)[O-])cc2s1)(C(F)(F)F)C(F)(F)F)c1ccccc1Cl	-37	100*	109*	-1	78*	3	70*	100*	15
Cc1cc(O)c2c(c1O)C(=O)[C@]13C(=C2O)C(=O)[C@@H]2[C@@H](O)[C@H]1[C@@H]1[C@H](O)[C@H]3C(=O)C3=C(O)c4c(O)cc(C)c(O)c4C(=O)[C@]312	44*	87*	·	·	85*	7	87*	85*	23	697 NFkB conf=-18
O=C(Nc1ccc(C#Cc2ccccc2)cc1)C1CC1	i	34	7	-3	-277	2	-141	·	·	697 NFkB conf=i
O=C(Cc1ccc(N2CCNC2=O)cc1)N1CCCC(Nc2cccc(F)c2)C1 (stereo not given)	-53	60*	22	0	59*	1	14	60*	62*
